Sfp inh = Sfp phosphopantetheinyl transferase inhibition | Biochemical Sfp PPTase activity, qHTS | Potency, µM, for the others: largest response in the series, negative = inhibition, actives largely listed as inhibitors | 3.5% of 310,000 active | AID 1490;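 further: the enzyme is Sfp with the accession as filed and its product quenches rhodamine fluorescence; 0% = enzyme reaction without inhibitor and -100% = no enzyme wells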
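Fluorescence-quenching assay: 15 nM Sfp-PPTase preincubated 15 min at room temperature with compound, then 5 uM rhodamine-CoA and 12.5 uM BHQ-2-labelled YbbR peptide added. Fluorescence (ex 525/em 598 nm) read at start and after 30 min; difference gives rate.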
VP16 counter = Gal4-VP16 reporter inhibition counter-screen. AID 2546. 3.5% of 310,000 active. Drosophila S2 Gal4-VP16 UAS-luciferase, luminescence, 20 h. Potency, µM (titrated, usually from 53.6 µM), inactives show at the top dose activity, negative = inhibition, hits mostly inhibitors;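 further: Gal4-VP16 expression switched on by copper sulfate through the metallothionein promoter; nearly all actives have a fitted effect of over 50% in size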
ALDH1A1 inh = inhibitors of human aldehyde dehydrogenase 1A1; P00352; Purified ALDH1A1, NADH fluorescence, propionaldehyde substrate; Potency, µM (top dose mostly 75.3 µM), without a hit: top-dose activity, negative = inhibition, hits mostly inhibitors; 7.3% of 220,000 active; active means well fitted inhibition curve with a large enough effect, not every such curve was filed as active; inconclusive means small, poorly fitted or top-dose-only effect, or another doubt; inactive means no such curve, though single readings can be large or run the other way;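 further: plate controls were no enzyme wells and a reference inhibitor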
RORg inh = blocks mouse ROR gamma transcriptional activity. P51450. Drosophila S2 Gal4-RORgamma UAS-luciferase reporter, 20 h. Potency, µM (doses to about 53.6 µM), inactives show at the top dose activity change, negative = inhibition, most hits filed as inhibitors. 5.4% of 310,000 active. AID 2551; further: nearly all actives have a fitted effect of over 60% in size
Target sequence (P51450 whole entry, looked up, the tested form may be a part): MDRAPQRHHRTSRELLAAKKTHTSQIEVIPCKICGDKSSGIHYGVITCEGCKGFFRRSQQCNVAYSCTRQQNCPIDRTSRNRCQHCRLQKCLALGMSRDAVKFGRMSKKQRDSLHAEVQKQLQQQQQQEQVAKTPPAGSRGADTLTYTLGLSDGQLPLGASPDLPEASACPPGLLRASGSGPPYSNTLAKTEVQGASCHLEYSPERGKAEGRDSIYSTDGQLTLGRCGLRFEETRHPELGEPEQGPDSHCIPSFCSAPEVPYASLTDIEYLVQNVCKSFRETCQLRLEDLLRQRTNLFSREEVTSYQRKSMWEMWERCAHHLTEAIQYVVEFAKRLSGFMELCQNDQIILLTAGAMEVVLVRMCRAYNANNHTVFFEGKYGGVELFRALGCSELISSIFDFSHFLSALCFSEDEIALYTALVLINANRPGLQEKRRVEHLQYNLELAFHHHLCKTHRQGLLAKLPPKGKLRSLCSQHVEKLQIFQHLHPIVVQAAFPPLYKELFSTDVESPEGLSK
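Read-out: Photinus luciferase luminescence; inhibitors lower reporter signal. Insect Schneider cells with Gal4-ROR gamma fusion under metallothionein promoter, UAS reporter; 700 uM final copper sulfate induction, 20 hr, ambient temperature.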
PLK1 PBD inh = blocks phosphopeptide binding to human PLK1 polo-box domain; P53350; Plk1 PBD binding of FITC phosphopeptide, fluorescence polarization; Potency, µM, inactives show max response, negative = inhibition, most hits filed as inhibitors; 2.8% of 360,000 active; AID 720504; further: series mostly up to about 57 µM; nearly all actives have a fitted effect of over 65% in size
Starred values were filed as active, the others as inactive; ? = inconclusive; . = no result shown; [ ] = another dose, or the depositor's remark. Compounds with a hit are over-represented: about 12% of the library has one in this group of screens. Unless noted, the call rests on the fitted dose curve; in most records, active means well fitted curve in the direction sought with a large enough effect; inconclusive means small, poorly fitted or top-dose-only effect, or another doubt; inactive means no such curve, though single readings can be large; an effect the other way counts as inactive or inconclusive. Unless noted, on the % scale 0 is the no-effect control and ±100 the full control effect; potency means the concentration at half of the fitted maximal effect.

SMILES | Sfp inh | VP16 counter | ALDH1A1 inh | RORg inh | PLK1 PBD inh
Cc1noc(C)c1COc1ccccc1C(=O)N1CCN(S(=O)(=O)c2ccc(C(C)C)cc2)CC1 | . | . | . | . | 0%
CCOC(=O)c1sc(-c2ccc(OC)cc2)cc1NC(C)=O | ? | -3% | ? | ? | 10%
CC(=O)OCC(NC(=O)C(CCCCNC(=O)OCc1ccccc1)NC(=O)OC(C)(C)C)C1OC(n2ccc(=O)[nH]c2=O)C(OC(C)=O)C1OC(C)=O (stereo not given) | 9% | -5% | . | 15% | .
c1ccc2sc(Sc3ncnc4sccc34)nc2c1 | -25% | ? | -5% | 10µM* | -7%
O=C(CN1CCN(c2ccc(F)cc2)CC1)c1ccc(O)cc1O | -2% | -3% | . | -2% | -17%
COc1ccc2c(c1)Sc1ccccc1N2 | -4% | 6.3µM* | -2% | 6.3µM* | -19%
CCn1c(SCc2nc3sc(C(=O)O)c(C)c3c(=O)[nH]2)nnc1-c1ccc(Cl)cc1 | -2% | 8% | 14µM* | 2% | -3%
O=S(=O)(c1ccccc1)N1N=C(c2ccc(Br)cc2)CC1c1ccco1 (stereo not given) | -8% | 3% | . | 9% | 3µM*
Cc1ccccc1C(=O)c1c[nH]c(C(=O)N=CN(C)C)c1 | -3% | -6%[10 µM] | ? | 17% | 1%
Cc1noc(C)c1C(=O)N1CCCC(C)(C(=O)NS(=O)(=O)C2CC2)C1 (stereo not given) | . | . | . | . | -6%
CN(c1ccccc1C(=O)Nc1ccc(S(=O)(=O)N2CCCC2)cc1)S(C)(=O)=O | 11% | 0% | 13µM* | 1% | -1%
Cc1cn([C@H]2C[C@H](O)[C@@H](CCC(=O)NCCc3cccs3)O2)c(=O)[nH]c1=O | . | . | . | . | -1%
CC[C@@]1(C(=O)OC)N[C@H](CN(C)C(=O)c2ccc(F)cc2)[C@@H]2C(=O)N(Cc3ccccc3)C(=O)[C@@H]21 | . | . | . | . | -8%
CCCSc1nc(N)nc2c1ncn2C1OC(CO)C(O)C1O (stereo not given) | . | . | . | . | -15%
O=C(CC1CC1)Nc1ccc2c(c1)[C@H]1C[C@H](CC(=O)N3CCc4ccccc4C3)O[C@@H](CO)[C@H]1O2 | . | . | . | . | 4%
CC(C)c1ccc(NC(=O)c2ccc3c(c2)C(=O)N(Cc2cccnc2)C3=O)cc1 | 6% | 18µM* | . | ? | 0%
Cc1ccc(C(C(=O)NC2CCCC2)N(Cc2ccc(F)cc2)C(=O)c2csnn2)o1 (stereo not given) | -5% | -16% | 14µM* | 1% | -4%
O=C(/C=C/c1ccco1)N(Cc1ccccc1)C1CCS(=O)(=O)C1 (stereo not given) | 25µM* | 0% | . | 11% | -10%
CCc1cccc2c1NC(=O)C2(O)CC(=O)c1cccs1 (stereo not given) | 16% | 3%[10 µM] | 14µM* | -1% | -14%
COc1cccc(Cn2c(=O)c(CCc3ccccc3)nc3cnc(N4CCN(C)CC4)nc32)c1 | ? | 2% | ? | -25% | .
c1coc(-c2ncc[nH]2)c1 | -26% | 1% | 18µM* | -31% | -4%
O=C(c1cccc(S(=O)(=O)N2CCc3ccccc32)c1)N1CCN(c2ccccc2)CC1 | . | . | . | . | -13%
Cc1ccc(SCc2[nH]nc3c2C(c2ccco2)C(C#N)=C(N)O3)cc1 (stereo not given) | -10% | ? | -54% | -79% | 9.5µM*
CCN(CC)S(=O)(=O)c1cccc(C(=O)N/N=C/c2cccc(O)c2O)c1 | ? | -13% | 1% | 1% | -10%
S=C(NCc1ccco1)N/N=C/c1ccccc1Cl | -1% | ? | 9% | 11µM* | 1%
SMILES | Sfp inh | VP16 counter | ALDH1A1 inh | RORg inh | PLK1 PBD inh
CCC(C(=O)O)N1C(=O)/C(=C/c2cccn2C)SC1=S (stereo not given) | 19% | 0% | -1% | -18% | 39%
COc1ccc2[nH]cc(CCNc3nc(-c4cccnc4)nc4ccccc34)c2c1 | -30% | -6% | ? | 21% | .
O=C(CC1Nc2cccc3cccc(c23)NC1=O)Nc1ccccc1 (stereo not given) | 18µM* | 1% | ? | 13% | -7%
CCc1nnc(NC(=O)CN2C(=O)/C(=C/c3cc(OC)c(OC)c(OC)c3)SC2=S)s1 | 50µM* | ? | 1% | 16µM* | -3%
CC(=O)Nc1ccc(-c2csc(NC(=O)CCCc3cccs3)n2)cc1 | -31% | -2% | ? | ? | -2%
CCOc1ncccc1C(=O)OCC(=O)N1CCc2ccccc21 | 1% | 8% | 7.9µM* | 13% | -6%
COC(=O)c1ccc2nc(-c3ccc(C)cc3)c(Cc3cccc(Cl)c3)n2c1 | . | . | . | . | 3%
Cc1ccc[n+](/C(C(=S)NCc2ccco2)=C(/[O-])c2ccccc2Cl)c1 | 45µM* | 16% | -1% | -29% | -2%
CC(=O)Nc1cccc(NC(=O)c2ccc(C(=O)Nc3cccc(NC(C)=O)c3)nc2)c1 | 15% | -15% | ? | -7% | -10%
CC1(C)C(OC(=O)CCC(=O)O)CC[C@]2(C)C1CC[C@@]1(C)C2C(=O)C=C2[C@@H]3C[C@@](C)(C(=O)O)CC[C@]3(C)CCC21C (stereo not given in full) | -5% | 0% | 0% | -24% | .
O=S(=O)(O)CCCc1cccc2ccccc12 | . | . | -1%[13.5 µM] | . | .
O=C(Nc1nc2cc3c(cc2s1)OCCO3)c1ccncc1 | 2% | -21% | ? | -30% | 21µM*
CCc1ccc(C2=CC(c3cc(Br)ccc3F)n3ncnc3N2)cc1 (stereo not given) | ? | 14µM* | ? | ? | -18%
N#C/C(=C(/O)COc1ccccc1)c1nnc2n1CCCCC2 | ? | -9% | 7.9µM* | ? | -5%
CN1CCN(C(=S)NC(=O)c2ccc(Br)cc2)CC1 | ? | 1.1µM* | . | 0.89µM* | 3%
Cc1cc2nc(C)c(=O)n(C)c2cc1C | 0% | 7% | ? | -14% | 13µM*
Cc1ccc(-c2[nH]nc3c2C(c2ccoc2)C(C#N)=C(N)O3)cc1C (stereo not given) | 6% | 3% | -4% | -5% | ?
CCc1ccc([C@@H]2C[C@H]3[C@@H](CN2S(=O)(=O)c2ccc(C)cc2)C(=O)C[C@@H](c2ccc(Cl)cc2)N3S(=O)(=O)c2ccc(C)cc2)cc1 | . | . | . | . | -5%
CCCCCCCCCCCCCCC1CO1 (stereo not given) | . | -5% | 12% | 15% | .
COc1cccc(NC(=O)CCC2CCN(C(=O)c3scnc3C)CC2)c1 | 3% | -10% | . | -15% | -11%
Cc1ccc(S(=O)(=O)N2C[C@H]3C(=O)C[C@@H](c4ccccc4)N(S(=O)(=O)c4ccc(C)cc4)[C@H]3C[C@H]2c2ccccc2Cl)cc1 | . | . | . | . | 1%
CCN(CC(=O)NCc1ccc(Cl)cc1)C(=O)/C=C/c1ccc(Cl)c([N+](=O)[O-])c1 | 79µM* | -1% | . | -4% | -13%
Clc1cccc(N2CCN(CCCN3CCN(c4ccccc4)CC3)CC2)c1 | . | . | . | . | -4%
Cc1ccc(S(=O)(=O)N[C@H](C(=O)N2CCC3(O)CCCCC3C2)c2ccccc2)cc1 (stereo not given in full) | 5% | 5% | ? | 43% | -2%
Cc1ccc(C)c(N2CCN(C(=S)Nc3ccc4nc(N5CCN(C)CC5)cc(C)c4c3)CC2)c1 | -27% | ? | -7% | 11µM* | 3%
N#Cc1cccc(NC(=S)Nc2ccccc2)c1 | -19% | -9% | ? | -31% | 13µM*
COc1ccccc1N=c1oc2cc(O)ccc2cc1C(N)=O | 7% | -23% | ? | ? | -5%
Cc1ccc(C)c(N2CCN(C(=S)Nc3ccc4nc(N5CCOCC5)cc(C)c4c3)CC2)c1 | -11% | ? | ? | 5.6µM* | -7%
O=C1OC(c2ccccc2)(c2ccc3cc(O)ccc3c2)c2ccccc21 (stereo not given) | . | . | . | . | 1%

High-throughput results deposited in PubChem BioAssay by National Center for Advancing Translational Sciences (NCATS).
